# Measurements published in PubChem BioAssay (NCI).
# Compounds without any hit were thinned out: in the full panel of roughly 83,000, 20% have a hit.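 Cell lines were cultured in 96-well plates, exposed to a single compound concentration, and assessed for percent growth 48 hours later.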 The source made the active and inactive calls. The calls were made as follows: active = growth percent below 10; inactive = the rest.
# System: MDA-MB-468 breast
# Assay: NCI-60 one-dose screen, 48 h (100 = growth as untreated, 0 = no growth, -100 = all killed)
# Settings: 10 µM unless noted
row,Compound,growth
1,Cc1cc(C)c(-c2cc(O)c(-c3c(C)cc(C)cc3C)cc2O)c(C)c1,4.15% (active)
2,C/C(C=O)=C\c1ccc2c(c1)OCO2,94.8% (inactive)
3,Nc1ccc2ccc(NS(=O)(=O)N3CCCCC3)cc2c1,7.79% (active)
4,O=C(c1ccccc1)[C@H]1[C@@H]2CCCN2[C@]2(C(=O)Nc3ccc(F)cc32)[C@]12C(=O)Nc1ccccc12,96.2% (inactive)
5,COc1ccc(C(=O)c2ccc(C)cc2)c(OC)c1OC,20.5% (inactive)
6,CC(C)(C)c1cc(O)c(C(C)(C)C)cc1O,66.2% (inactive)
7,CCOC(=O)c1ccc2c(c1)nc(-c1ccc(Cl)cc1)n2-c1cc(C(C)(C)C)[nH]n1,18.7% (inactive)
8,O=S(=O)(O)c1ccc2c(c1)Sc1cc(S(=O)(=O)O)ccc1O2,107% (inactive)
9,COc1ccc(C(=O)N2N=C(c3ccc(F)cc3)CC2c2cn(-c3ccccc3)nc2-c2ccccc2)cc1 (centres undefined),60.8% (inactive)
10,CCOC(=O)NCCc1nc2c([nH]1)c(=O)n(C)c(=O)n2C,112% (inactive)
11,OCCCc1n(Cc2ccc3ccccc3c2)c2ccccc2[n+]1Cc1ccc2ccccc2c1,-27.7% (active)
12,CCOC(=O)CNC,101% (inactive)
13,CCC(C)[C@H]1OC(=O)[C@H](C(C)C)N(C)C(=O)[C@@H](C(C)C)OC(=O)[C@H](C(C)C)N(C)C(=O)[C@@H](C(C)CC)OC(=O)[C@H](C(C)C)N(C)C1=O (some centres undefined),-0.281% (active)
14,COC(=O)C1(C)CCC[C@]2(C)[C@H]3C[C@H]4C(C(C)C)=C[C@]3(CC[C@@H]12)[C@H]1[C@@H]4[C@@H](OC(=O)c2ccco2)CC[C@@H]1OC(=O)c1ccco1 (some centres undefined),102% (inactive)
